From PubChem
TRHR PAM – TRH receptor (human) allosteric enhancement. P34981. TRHR cells, fluo-8 calcium fluorescence, EC20 TRH enhancement. enhancement, % at 2 µM. hit rate 0.66% among 360,000. AID 493056; in the data active = enhancement above about 30%; also: 0% is about no effect
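Enhancer read-out: after compound pinning and an initial kinetic agonist-mode read, an EC20 of TRH (10 nM final) was injected and fluo-8 calcium signal (Ex 480/Em 530) followed at 1 s/cycle for 100 cycles in TRHR-expressing cells.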
D1 antagonist – antagonists of human D1 dopamine receptor; P21728; HEK293 TREx D1 cells, calcium flux, dopamine EC80; stronger effect = lower value; activity change, negative = inhibition, % at 10 µM; hit rate 3.2% among 360,000; in the data active = activity change below about -30%; also: % is scaled to controls: 0 for no effect and ±100 for the full control effect
Target sequence (P21728 whole entry, looked up): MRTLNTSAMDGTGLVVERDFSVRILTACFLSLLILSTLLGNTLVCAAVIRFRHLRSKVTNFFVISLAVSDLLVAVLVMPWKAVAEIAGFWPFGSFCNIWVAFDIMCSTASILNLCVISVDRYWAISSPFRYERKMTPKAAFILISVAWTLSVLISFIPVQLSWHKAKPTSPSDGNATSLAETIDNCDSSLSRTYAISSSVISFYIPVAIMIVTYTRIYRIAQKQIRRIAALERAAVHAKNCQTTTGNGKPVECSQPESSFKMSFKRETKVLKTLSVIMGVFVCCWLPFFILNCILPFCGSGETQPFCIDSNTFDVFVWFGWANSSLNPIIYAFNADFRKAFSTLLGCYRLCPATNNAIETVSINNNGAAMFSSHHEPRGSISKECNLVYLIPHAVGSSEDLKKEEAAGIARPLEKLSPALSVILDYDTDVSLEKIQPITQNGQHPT
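Cells carrying a force-coupled, tetracycline-inducible human D1 receptor report calcium flux. Each well gets a 10 s baseline, compound with 180 s monitoring, then an EC80 dopamine stimulus with a second 180 s kinetic read.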
D1 ag – human D1 receptor agonism; P21728; HEK293 T-REx D1 cells, calcium flux, agonist mode; activation, % at 2 µM; hit rate 1% among 360,000; AID 504660; also: 0% is about no effect
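Inducible HEK293 T-REx D1 cells, force-coupled to calcium signalling, were plated at 4000 cells/well with tetracycline and held overnight at 30 C. After no-wash calcium dye loading, compound-evoked calcium rise over 180 s flagged agonists.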
D1 potentiator – human D1 dopamine receptor positive modulation | P21728 | potentiation, % at 10 µM | hit rate 0.036% among 360,000 | HEK293 TREx D1 cells, calcium flux, dopamine EC20 potentiation; in the data active = potentiation above about 30%; also: 0% is about no effect
TRHR agonist – activates the human TRH receptor | hit rate 0.18% among 360,000 | activation, % at 2 µM | AID 493084 | TRHR cells, calcium flux fluo-8, FDSS agonist mode | P34981; also: 0% is about no effect
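Fluo-8-loaded TRHR cells; 10 s baseline, compound added, kinetic Ca2+ fluorescence read 1/s, agonist mode.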
Active calls of the source: *. An excerpt weighted towards active compounds, which were near 4.6% of everything screened. Rule as the data show it, unless noted: active = activation above about 30%; inactive = the rest.

SMILES | TRHR PAM | D1 antagonist | D1 ag | D1 potentiator | TRHR agonist
COc1ccc(Nc2nc(N)nc(CSc3nc4cc(OC)ccc4s3)n2)cc1 | 6.0 | -19.5 | 1.8 | -6.6 | -0.6
N#Cc1cccc(NC(=O)c2ccccc2C(=O)O)c1 | -1.1 | 0.2 | 2.8 | -2.4 | 0.6
Cc1noc2nc(C(=O)O)nc(N3CCCCC3)c12 | -5.2 | 4.7 | -2.7 | 0.2 | 0.1
COc1ccc(CCNC(=O)CSCc2nc(-c3cccc(C)c3)oc2C)cc1OC | 2.8 | -2.4 | 4.6 | -2.8 | 0.0
Cc1cccc(N(C(=O)c2snc(C(N)=O)c2N)C(C(=O)NC2CCCC2)c2ccco2)c1 (configuration not stated) | -6.9 | -7.3 | 9.9 | -4.5 | -0.3
COC(=O)CN1C(C(=O)c2ccccc2)=C(OC(=O)c2ccccc2)c2ccccc2S1(=O)=O | -5.4 | 3.3 | 1.3 | -0.5 | 1.5
CN1CCN(c2ccc(S(=O)(=O)N3CCCCC3)cc2NC(=O)c2ccc3ccccc3c2)CC1 | 8.7 | -49.6* | 11.6 | -12.6 | 1.5
Cc1cccc(CSC(Nc2ccc(F)cc2)=C(C#N)C#N)c1 | -8.9 | -34.9* | 26.0 | -7.7 | 3.5
O=C(Nc1ccc2c(c1)OCO2)N1CCN(c2ccccc2)CC1 | 2.4 | 0.3 | 1.1 | -3.8 | 0.0
COCCNc1nc2c(S(=O)(=O)c3ccc(C)c(C)c3)nnn2c2ccc(Cl)cc12 | -14.8 | -63.6* | 0.7 | -8.1 | 0.0
CCN1CCN(c2ccc(S(=O)(=O)N3CCCCC3)cc2NC(=O)Cc2ccc(OC)cc2)CC1 | -3.2 | -31.1* | 44.4* | -4.0 | 1.9
O=C(COC(=O)/C=C/c1ccc(C(F)(F)F)cc1)NC1CC1 | 16.5 | -25.8 | 8.6 | 1.0 | 0.8
Cc1ccc(-n2c(=O)c3c(c4cc(C)ccc4n3C)n(CC(=O)NCc3ccccc3Cl)c2=O)cc1 | 4.5 | -6.5 | 0.8 | -1.4 | 0.1
Cc1ccc2c(nc3s/c(=C\c4ccc(-c5ccccc5C(=O)O)o4)c(=O)n32)c1C | 8.5 | -5.1 | 191.4* | -3.0 | 53.9*
CCOC(=O)c1ccc(NC(=S)N(CCCN2CCN(C)CC2)Cc2cccs2)cc1 | -1.8 | 2.2 | 8.7 | -5.7 | 0.9
c1ccc(Nc2nc(N3CCOCC3)nc(N3CCOCC3)n2)cc1 | 39.4* | -8.1 | 1.1 | 2.2 | 0.3
COc1ccc(CNc2ccc(Br)cc2)cc1 | 5.2 | -9.3 | 4.5 | 0.3 | 0.2
Cc1cc(C(C)(C)C)cc(S(=O)(=O)Nc2cccc(C(=O)O)c2)c1C | -2.1 | -18.2 | 1.4 | -7.8 | -0.3
CN(C)C(=O)N1CCC(C(=O)NCc2ccc(F)cc2)CC1 | -1.2 | -0.7 | 2.5 | -4.6 | -0.2
COc1cc(OC)c(C2CC(=O)N3CN(C)CSC3=C2C#N)cc1OC (configuration not stated) | 1.3 | -38.3* | 2.1 | -7.2 | 0.4
COc1ccccc1CNS(=O)(=O)c1ccc2c(c1)N(C(C)=O)CCO2 | 7.9 | -5.3 | -0.6 | 2.0 | 0.0
O=[N+]([O-])c1cccc(-c2csc(N/N=C/c3cccc(O)c3)n2)c1 | -1.5 | -43.0* | 1.7 | -12.2 | 0.9
Cc1ccc2nc(CCl)[n+]([O-])c(-c3ccccc3)c2c1 | 5.3 | -38.1* | 2.9 | -7.0 | 1.1
Cc1c(Cl)cn2c(=O)cc(CN3CCN(c4ccc(F)cc4)CC3)nc2c1Cl | -6.9 | 9.5 | 0.1 | -3.8 | -0.4
COc1cccc(C(=O)NNC2=C(C(=O)C(F)(F)F)CCC2)c1 | 33.2* | 8.4 | 3.9 | 0.6 | 0.0
SMILES | TRHR PAM | D1 antagonist | D1 ag | D1 potentiator | TRHR agonist
CN(Cc1ccccc1)C(=O)c1nc2ccccn2c1CN1CCc2sccc2C1 | -5.9 | -32.8* | 2.6 | -4.3 | -0.7
Cc1sc2ncn(CC(=O)NCCCOC(C)C)c(=O)c2c1S(=O)(=O)N1CCN(c2ncccn2)CC1 | -3.0 | -64.2* | 0.6 | -13.9 | 0.2
CC1CCN(C(=S)c2ccc(O)cc2)CC1 | -2.5 | -75.4* | 0.7 | -12.5 | -0.5
CCOC(=O)CCc1c(C)c2ccc(OC(C)C(=O)OCC)c(C)c2oc1=O (configuration not stated) | 11.5 | -40.5* | 17.9 | -12.2 | -0.6
O=C(Nc1ncc(S(=O)(=O)c2ccc([N+](=O)[O-])cc2)s1)c1ccccc1F | 3.5 | -12.0 | 37.9* | 8.3 | 7.7
COc1cc(/C=C(\C#N)c2nc3c(s2)CCCC3)ccc1O | 4.1 | 4.9 | 59.7* | 6.3 | 39.6*
CCN(CC(=O)Nc1ccc(NC(C)=O)cc1)C(=O)CCN1C(=O)C2CC=CCC2C1=O (configuration not stated) | 10.0 | -43.9* | 2.8 | -4.5 | 0.1
CCOc1ccc(C(C)=O)cc1CSC(=N)N | 6.8 | -27.3 | 4.1 | -5.7 | 0.0
COc1ccccc1C(=O)N/N=C/C(C)=C/c1ccccc1 | -5.2 | -63.6* | 7.3 | -2.4 | -0.3
CN1CCCC(OC(=O)c2ccccc2F)C1 (configuration not stated) | 22.3 | 3.2 | 1.3 | -6.6 | 0.6
C=C(C)C1CC=C(C)/C(=N/NC(=O)c2cccc([N+](=O)[O-])c2)C1 (configuration not stated) | 36.6* | 9.2 | -0.5 | 7.5 | -0.5
Cc1ccccc1NC1=C/C(=N\S(=O)(=O)c2cccs2)c2ccccc2C1=O | -8.6 | 10.7 | 1.1 | -1.6 | -0.3
Cc1ccc(Nc2ncnc3c2cnn3-c2ccc(C)cc2)cc1 | 5.5 | 2.1 | 0.5 | -3.5 | -1.1
O=C1c2ccc([N+](=O)[O-])cc2C(=O)N1c1ccc(Cl)cn1 | -6.9 | 1.1 | 0.0 | 1.8 | 0.9
CC(=O)c1ccc(NS(=O)(=O)c2ccc(CC(C)C)cc2)cc1 | -4.4 | 0.8 | 40.4* | -16.8 | 0.0
Cn1c(/C(C#N)=C/c2ccccc2Br)nc2ccccc21 | -3.0 | -15.7 | -0.7 | 0.9 | -1.8
Cc1noc2ncnc(NCc3cccc(Cl)c3)c12 | 7.4 | -35.5* | 29.9 | -5.9 | 1.2
O=C(NCc1ccccc1)c1nc[nH]c1C(=O)NCc1ccccc1 | 32.9* | 4.0 | 4.7 | 1.4 | -0.3
Cc1ccccc1OCC(O)CN(CCO)Cc1ccccc1 (configuration not stated) | -7.7 | -47.5* | 0.5 | -0.8 | -0.2
Cc1nn(C)c(C)c1CN(C(=O)C1CCC(=O)N(C2CCCCCC2)C1)C(C)C (configuration not stated) | -0.1 | 0.7 | 1.4 | -0.5 | 3.7
CCc1ccc(NC(=O)Cn2ccn(-c3ccc(C)c(C)c3)c(=O)c2=O)cc1 | 4.4 | -11.4 | 9.8 | -3.9 | -0.4
O=C(c1ccc(C(F)(F)F)cc1)C1CCCN(C(=O)Cn2cncn2)C1 (configuration not stated) | -6.0 | -37.3* | 3.9 | 7.8 | 0.3
CC(=O)c1sc(-c2ccc(F)cc2)cc1NS(=O)(=O)c1ccccc1 | 4.1 | -41.5* | 2.6 | -4.5 | -0.4
